A3A deaminase – human APOBEC3A DNA deaminase inhibition; recombinant A3A, FAM/TAMRA ssDNA deamination fluorescence; inhibition, % at 20 µM; 330,000 tested, 0.41% active;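 active = at least 40% inhibition at 20 µM here, with at most 30% in a related deaminase screen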;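 note: plate controls were A3A with DMSO for no effect and wells lacking A3A enzyme for full effect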
Target sequence (P31941 whole entry, looked up): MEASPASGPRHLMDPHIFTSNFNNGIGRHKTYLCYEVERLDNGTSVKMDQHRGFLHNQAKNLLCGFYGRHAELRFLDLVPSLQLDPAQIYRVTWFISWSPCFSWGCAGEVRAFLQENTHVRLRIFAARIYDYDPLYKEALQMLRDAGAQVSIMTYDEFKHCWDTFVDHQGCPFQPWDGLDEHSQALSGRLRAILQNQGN
PfGluPho inh – PfG6PD (Plasmodium falciparum) enzyme inhibition; PfGluPho enzyme, NADPH resazurin-diaphorase fluorescence; inhibition, % at 20 µM; 350,000 tested, 0.78% active; AID 504690;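 active = inhibition reaching at least a set limit at 20 µM in the primary screen, cut at about 59% in these data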;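 note: 0% = DMSO wells with substrate and 100% = DMSO wells lacking glucose-6-phosphate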
Cardio protect – modulators protecting cardiomyocytes from myocardial damage; H9c2 cardiomyocytes, H2O2 injury protection, ATPLite, 2 h; protection from H2O2 cell death, % at 20 µM; 360,000 tested, 0.63% active;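 active = compounds giving at least 50% protection of heart cells from peroxide-induced death in the single-dose screen, raw or plate-pattern-corrected value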;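 note: 0% = DMSO wells with peroxide and 100% = DMSO wells without peroxide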
H9c2 TAG inh – reduces triacylglycerol accumulation in H9c2 cells; inhibition, % at 12.5 µM; 230,000 tested, 0.66% active; Nile Red lipid (TAG) fluorescence; cells loaded with 200 µM oleic acid;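 active = pattern-corrected inhibition of lipid staining of at least 50% with the nuclear-stain viability signal not falling by more than 50%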;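 note: 0% = DMSO wells and 100% = triacsin C control wells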
NadD block – blocks S. aureus nicotinate mononucleotide adenylyltransferase. purified NadD enzyme, colorimetric absorbance read-out. inhibition, % at 20 µM. 360,000 tested, 0.78% active. AID 602399; in the data active = inhibition above about 26%
APOBEC3G inh – APOBEC3G (human) deaminase inhibition; 330,000 tested, 0.28% active; inhibition, % at 20 µM; Q9HC16; AID 493012; recombinant A3G, ssDNA deamination FAM/TAMRA fluorescence;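 active = inhibition of at least 40% at 20 µM, with no more than 30% in the related APOBEC3A deaminase screen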;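 note: plate controls were DMSO wells with A3G for no effect and wells lacking A3G enzyme for full effect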
Target sequence (Q9HC16 whole entry, looked up): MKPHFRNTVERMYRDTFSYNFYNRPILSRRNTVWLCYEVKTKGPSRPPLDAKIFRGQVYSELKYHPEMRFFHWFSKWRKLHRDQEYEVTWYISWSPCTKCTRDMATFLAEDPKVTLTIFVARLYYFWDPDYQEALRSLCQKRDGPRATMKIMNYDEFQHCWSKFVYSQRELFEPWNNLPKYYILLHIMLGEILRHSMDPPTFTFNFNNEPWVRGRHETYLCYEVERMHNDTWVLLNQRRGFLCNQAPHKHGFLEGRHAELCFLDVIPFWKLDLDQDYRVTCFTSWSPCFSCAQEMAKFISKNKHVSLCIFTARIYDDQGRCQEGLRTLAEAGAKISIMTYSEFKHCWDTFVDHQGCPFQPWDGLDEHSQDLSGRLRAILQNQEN
The depositor's hits bear a star; . = not tested or not shown. An excerpt weighted towards active compounds, which were near 2.9% of everything screened.

SMILES | A3A deaminase | PfGluPho inh | Cardio protect | H9c2 TAG inh | NadD block | APOBEC3G inh
CCCCN(C=O)c1c(CC)nc2c(OCC(=O)N3CCOCC3)cccn12 | . | . | -1 | -12 | 2 | .
Cc1cccc(OCC(=O)NCC(=O)N/N=C/c2cc(Br)cc(Br)c2O)c1 | -5 | -25 | 59* | . | 22 | -6
Cn1nnnc1N=N/C(=N/Nc1ccccc1)c1ccccc1 | 0 | 9 | 21 | 72* | -1 | 1
C=CC[C@@H](CC(=O)N(CCO)Cc1ccccc1)C(=O)N[C@@H](COC(=O)[C@@H](CC=C)Cc1ccc(F)cc1)Cc1c[nH]c2ccccc12 | 0 | 16 | 7 | 48 | -18 | -6
C=CCn1c(=NC(=O)c2cc(Cl)sc2Cl)sc2cc(S(N)(=O)=O)ccc21 | -3 | -16 | -6 | . | 17 | -7
CC(=O)Cn1ncc(Br)c(Br)c1=O | . | 5 | -24 | 61* | 4 | .
CCCCn1c(N)c(N(CCOC)C(=O)COC(=O)COc2ccc(CC)cc2)c(=O)[nH]c1=O | 1 | -1 | 1 | -4 | 2 | -5
CCCC(NS(=O)(=O)c1ccc(-c2ccc(=O)[nH]n2)s1)c1cccs1 (stereo not drawn) | -3 | -16 | -3 | . | -4 | -6
CCNC(=O)C1(C)CCCN(C(=O)CCc2cccs2)C1 (stereo not drawn) | . | . | -9 | 7 | 3 | .
NC(=O)c1nsc(C(=O)N(c2ccccc2)C(C(=O)NCc2ccc(F)cc2)c2ccc(O)cc2)c1N (stereo not drawn) | -1 | 20 | 50* | . | 0 | -1
Cc1cc(NC(=O)C2CCCCC2)nc2c1c(=O)oc1ccccc12 | 0 | 16 | 101* | 10 | -1 | 0
COc1ccc(S(=O)(=O)NCc2nc3nc(C)cc(C)n3n2)cc1OC | -5 | -10 | 2 | -2 | -1 | -10
COc1ccc2[nH]c(=O)c(CNc3ccccc3OC)cc2c1 | 0 | 69* | 32 | -4 | 4 | -7
CCOc1cc(C(C(=O)NCC2CCCO2)N(C(=O)Cn2nnc3ccccc32)c2ccccc2C(C)=O)ccc1O (stereo not drawn) | -3 | -7 | 2 | . | 2 | -9
CCOc1ccc(/C=N/Nc2cc(N3CCOCC3)nc(C)n2)c(O)c1 | -2 | -11 | 78* | . | 8 | -8
COc1cccc(/C=N/NC(=O)c2c(C)nc3ccc(Cl)cn23)c1O | -5 | -18 | 50 | . | 7 | -9
CC(Oc1ccc(Br)cc1)C(=O)Nc1nc(-c2ccccn2)cs1 (stereo not drawn) | 15 | 43 | 49* | -56 | 8 | 5
CC(C)CCn1c(=O)c2ccccc2n2c(CCC(=O)NCC3CCCO3)nnc12 (stereo not drawn) | -4 | 4 | 12 | . | -2 | -1
S=c1[nH]nc(-c2ccco2)n1/N=C/c1cccc(Cl)c1Cl | -3 | 16 | 0 | -2 | 19 | 17
CC1(c2cc([N+](=O)[O-])cc([N+](=O)[O-])c2)CC(C)(C)N(C(=O)c2ccccc2)c2ccccc21 (stereo not drawn) | 1 | 5 | -4 | 91* | 0 | -2
Cc1nc(SCC(=O)NCc2ccc(F)cc2)c2c(=O)n(C)c(=O)n(C)c2n1 | -5 | -2 | 53* | 3 | -3 | -4
COc1ccc2[nH]c(=O)c(CN(C3CCCCC3)C(c3nnnn3Cc3ccco3)C(C)C)cc2c1 (stereo not drawn) | 2 | 88* | 95* | -1 | 59* | 30
Cc1cccc(NC(=O)NNS(=O)(=O)c2ccc(F)cc2)c1 | 2 | -5 | 2 | 1 | 1 | 3
O=C(N/N=C/c1cc([N+](=O)[O-])ccc1O)c1ccncc1 | -2 | -17 | 40 | -1 | -5 | -5
COC(=O)c1cc(S(=O)(=O)NCC2CCN(CCc3ccc(OC)cc3)CC2)c[nH]1 | 2 | -4 | 6 | . | -4 | 2
SMILES | A3A deaminase | PfGluPho inh | Cardio protect | H9c2 TAG inh | NadD block | APOBEC3G inh
COc1ccc(CCNC(=O)c2c[nH]c3ccc(F)cc3c2=O)cc1OC | 1 | 0 | 13 | . | -2 | 1
CC1CN(c2nn3c(=O)c4ccccc4nc3c3ccccc23)CC(C)O1 (stereo not drawn) | 1 | 6 | 65* | 0 | 0 | -2
CC(C)(C)OC(=O)CNC(=O)c1[nH]cnc1C(=O)Nc1ccc(CNC(=O)OC(C)(C)C)cc1 | 0 | 15 | 87* | -14 | 1 | -2
CN1CCSc2ccc(C(=O)NCc3cccc(Br)c3)cc21 | -7 | 57 | 0 | 1 | -1 | -8
Cn1c(=O)c2c(nc(NCc3ccc4c(c3)OCO4)n2C)n(C)c1=O | -4 | 6 | 53* | . | -5 | -5
Cc1cc(C(=O)N/N=C2\CC(=O)c3ccccc32)c(C)n1-c1ccc(F)cc1 | 2 | 2 | -2 | 9 | 31* | -4
Cn1c(/C=N/NC(=O)c2ccccc2)nc2ccccc21 | -3 | 25 | 65* | . | 7 | -2
COc1ccc(S(N)(=O)=O)cc1C(=O)NNC(=O)c1cccc(S(=O)(=O)N2CCOCC2)c1 | . | -7 | 1 | 10 | -3 | .
Cc1cc(NC(=O)c2ccco2)sc1C | -3 | 22 | -6 | -14 | 0 | -4
O=C(O)c1ccc(N2C(=O)/C(=C/C=C/c3ccccc3)SC2=S)cc1 | 1 | 29 | -1 | -1 | 1 | -7
O=C(CN1C(=O)/C(=C2/SC(=S)N(CCS(=O)(=O)O)C2=O)c2ccccc21)Nc1cccc(C(F)(F)F)c1 | 0 | 16 | 1 | 8 | 34* | 3
CC(=O)c1c(OC(=O)c2ccccc2)ccnc1C(F)(F)F | -1 | -3 | -2 | 9 | -2 | -3
CCOC(=O)C(Cc1ccc(NC(=O)/C(=C/c2ccc(OC(C)=O)cc2)NC(C)=O)cc1)N1C(=O)c2ccccc2C1=O (stereo not drawn) | -5 | -5 | 59* | 17 | -11 | -6
Cc1noc(C)c1COC(=O)COc1ccc2c(C)cc(=O)oc2c1 | -3 | 6 | 60* | 0 | 2 | -4
Cc1ccccc1Nc1nnc(-c2ccc(C(=O)NCCO)cc2)c2ccccc12 | -3 | 1 | 0 | . | -4 | -3
COCc1ccc(C(=O)Nc2cccc(S(=O)(=O)N(C)c3ccccc3)c2)cc1 | -1 | 18 | -3 | -20 | -7 | -1
O=C1c2cccc(Sc3ccccc3)c2C(=O)c2c(Sc3ccccc3)cccc21 | 1 | 15 | 1 | 78* | 9 | 0
COc1cc2oc3ccc(C#Cc4ccccn4)cc3c(=O)c2cc1OC | 3 | 21 | 66* | 4 | -5 | 7
CC(C)(C)C1CCC(=NNC(=O)CN(c2ccccc2)S(C)(=O)=O)CC1 (stereo not drawn) | 2 | 1 | 4 | . | -3 | -8
CC(=O)Nc1ccc(OCc2cn(CC(=O)c3ccc(O)cc3)nn2)cc1 | . | 34 | -1 | 1 | 32* | .
CCCCNC(=O)C(=O)N/N=C/c1cccc(Br)c1 | -2 | 0 | -4 | . | -2 | -4
O=C(N/N=C/c1cc(Br)ccc1O)c1ccncc1 | 6 | -26 | 30 | 56* | -9 | -1
C/C(=N\NC(=O)CSCc1ccccc1Cl)c1cc(O)ccc1O | -2 | -15 | 51* | 2 | -1 | -7
C/C=C/c1ccc(OCC(=O)Nc2cc(OC)c(OC)c(OC)c2)c(OC)c1 | 0 | -11 | -9 | -28 | -4 | -1
COc1ccc(OCCC(=O)OCC(=O)NCc2ccco2)cc1 | 14 | 6 | -6 | 8 | 7 | 7
COc1ccc(NC(=O)Nc2ccc3c(c2)C(=O)N([C@H](C)CO)C[C@H](C)[C@@H](CN(C)Cc2ccc(Cl)c(Cl)c2)OCCCC[C@@H](C)O3)cc1 | . | 7 | -11 | 28 | 40* | .

Assay outcomes: PubChem, Sanford-Burnham Center for Chemical Genomics
